Measured values reported in PubChem BioAssay (NCATS).
Results filed as inconclusive are left out. Calls of active or inactive are those of the source. Calls come from the whole dose curve; as a rule, active = well fitted curve in the direction sought with a large enough effect; inconclusive = small, poorly fitted or top-dose-only effect, or another doubt; inactive = no such curve, though single readings can be large; an effect the other way counts as inactive or inconclusive.

How the values were obtained:
CRL-7250 = normal cell line; assay: Cytotoxic Profiling of Annotated Libraries Using Quantitative High-Throughput Screening (AID 1296008); settings: Five cell lines viability, CellTiter-Glo ATP luminescence, 48-72 h; max response: active compounds read low; note: nearly all actives have a fitted effect of over 60% in size; for max response: % is set by controls: 0 for no effect and ±100 for the full control effect
Summary of the method: (§1)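 Cells exposed to compounds for 48 or 72 hr at 37 degrees Celsius. Viability read as ATP-coupled luminescence with CellTiter-Glo after 10 min at room temperature.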

HEK293 = assay: as above; settings: Five cell lines viability, CellTiter-Glo ATP luminescence, 48-72 h; max response: active compounds read low
Summary of the method: as §1

HaCat [1] = assay: as above; settings: Five cell lines viability, CellTiter-Glo ATP luminescence, 48-72 h; max response: active compounds read low
Summary of the method: as §1

KB-3-1 = assay: as above; settings: Five cell lines viability, CellTiter-Glo ATP luminescence, 48-72 h; max response: active compounds read low
Summary of the method: as §1

NIH3T3 = assay: as above; settings: Five cell lines viability, CellTiter-Glo ATP luminescence, 48-72 h; max response: active compounds read low
Summary of the method: as §1

HACAT [2] = assay: qHTS assay to identify novel small-molecules to repurpose for Merkel cell carcinoma treatment (AID 1296009); settings: MCC and control cell lines, CellTiter-Glo viability, 72 h; at 44.8 µM (top of the series) unless noted; note: nearly all actives have a fitted effect of over 60% in size
Summary of the method: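 CellTiter-Glo luminescence after 72 hr compound exposure at 37 degree celsius gave cell viability. Libraries NPC and MIPE were run as 8- and 11-point dose responses; RLUs normalized to DMSO (negative) and no-cell (cytotoxicity) controls.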

C33A = assay: Primary qHTS to identify gynecologic anti-cancer compounds using libraries of approved drugs and bioactive compounds (AID 1345084); settings: Gynecologic cancer cell panel viability, ATPlite luminescence, 48 h; series mostly up to 57.5 µM; note: % is set by controls: 0 for no effect and ±100 for the full control effect; nearly all actives have a fitted effect of over 55% in size
Summary of the method: (§2)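 Cell viability after 48 h drug treatment, ATPlite luminescence readout; five doses.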

CAOV3 = assay: as above; settings: Gynecologic cancer cell panel viability, ATPlite luminescence, 48 h; series mostly up to 57.5 µM
Summary of the method: as §2

CASKI = assay: as above; settings: Gynecologic cancer cell panel viability, ATPlite luminescence, 48 h; series mostly up to 57.5 µM
Summary of the method: as §2

Es-2 = assay: as above; settings: Gynecologic cancer cell panel viability, ATPlite luminescence, 48 h; series mostly up to 57.5 µM
Summary of the method: as §2

HeLa = assay: as above; settings: Gynecologic cancer cell panel viability, ATPlite luminescence, 48 h; series mostly up to 57.5 µM
Summary of the method: as §2

Hek293T = assay: as above; settings: Gynecologic cancer cell panel viability, ATPlite luminescence, 48 h, control line for the selectivity index; series mostly up to 57.5 µM
Summary of the method: as §2

JEG-3 = assay: as above; settings: Gynecologic cancer cell panel viability, ATPlite luminescence, 48 h; series mostly up to 57.5 µM
Summary of the method: as §2

C[C@@H]1O[C@@H](O[C@@H]2\C=C/C=C\C=C/C=C\C[C@H](C)OC(=O)/C=C\[C@H]3O[C@@H]3C[C@H](O)C[C@]3(O)C[C@@H](O)[C@@H](C(=O)O)[C@H](C2)O3)[C@H](O)[C@H](N)[C@@H]1O
inactive: max response (CRL-7250) 3.44% | max response (HEK293) 3.56% | outcome (HaCat [1]) | outcome (KB-3-1) | max response (NIH3T3) 3.56% | outcome (HACAT [2]) | Potency (C33A) | Potency (CAOV3) | outcome (CASKI) | Potency (Es-2) | Potency (HeLa) | Potency (Hek293T) | Potency (JEG-3)

N#CN1CCC[C@@H](n2nc(-c3ccc(Oc4ccc(F)cc4F)cc3)c(C(N)=O)c2N)C1
inactive: max response (CRL-7250) -1.33% | max response (HEK293) -4.05% | outcome (HaCat [1]) | outcome (KB-3-1) | max response (NIH3T3) 1.04% | outcome (HACAT [2]) | Potency (C33A) | Potency (CAOV3) | outcome (CASKI) | Potency (Es-2) | Potency (HeLa) | Potency (Hek293T) | Potency (JEG-3)

COc1cc(OC)cc(-c2ccc3c(-c4ccc(F)cc4)[nH]nc3n2)c1
inactive: outcome (CRL-7250) | max response (HEK293) -28% | outcome (HaCat [1]) | outcome (KB-3-1) | max response (NIH3T3) 0.976% | outcome (HACAT [2]) | Potency (C33A) | Potency (CAOV3) | outcome (CASKI) | Potency (Es-2) | Potency (HeLa) | Potency (Hek293T) | Potency (JEG-3)

CC(=O)OCC1=C[C@@H]2OC(=O)C3=CO[C@@H](O[C@@H]4O[C@H](CO)[C@@H](O)[C@H](O)[C@H]4O)[C@H]1[C@@H]32
inactive: max response (CRL-7250) 2.42% | max response (HEK293) 4.59% | outcome (HaCat [1]) | outcome (KB-3-1) | max response (NIH3T3) 0.706% | outcome (HACAT [2]) inactive [at 17.4 µM] | Potency (C33A) | Potency (CAOV3) | outcome (CASKI) | Potency (Es-2) | Potency (HeLa) | Potency (Hek293T) | Potency (JEG-3)

C[C@]1(C2CCCC2)Cc2cc(OCC(=O)O)c(Cl)c(Cl)c2C1=O
inactive: max response (CRL-7250) 3.09% | max response (HEK293) 3.25% | outcome (HaCat [1]) | outcome (KB-3-1) | max response (NIH3T3) 4.03% | outcome (HACAT [2]) | Potency (C33A) | Potency (CAOV3) | outcome (CASKI) | Potency (Es-2) | Potency (HeLa) | Potency (Hek293T) | Potency (JEG-3)

CCOC(=O)C1=C(N)Oc2ccc(Cl)cc2C1C(C#N)C(=O)OCC (centres undefined)
inactive: max response (CRL-7250) 2.77% | max response (HEK293) 1.25% | outcome (HaCat [1]) | outcome (KB-3-1) | max response (NIH3T3) -2.7% | outcome (HACAT [2]) | Potency (C33A) | Potency (CAOV3) | outcome (CASKI) | Potency (Es-2) | Potency (HeLa) | Potency (Hek293T) | Potency (JEG-3)

COC(=O)C(CC1(O)c2ccccc2N2C(=O)C(C)(C)N(O)C21)n1cnc2ccccc2c1=O (centres undefined)
inactive: outcome (CRL-7250) | max response (HEK293) 3.97% | outcome (HaCat [1]) | max response (KB-3-1) 0.0146% | max response (NIH3T3) 2.61% | outcome (HACAT [2]) inactive [at 17.4 µM] | Potency (C33A) | Potency (CAOV3) | outcome (CASKI) | Potency (Es-2) | Potency (HeLa) | Potency (Hek293T) | Potency (JEG-3)

C=C1C(O)C(OC(=O)c2ccccc2)C2C(C)(C(=O)O)CCCC2(C)C1CC/C(C)=C\CO (centres undefined)
inactive: max response (CRL-7250) -4.65% | max response (HEK293) -1.62% | outcome (HaCat [1]) | max response (KB-3-1) 5.47% | outcome (NIH3T3) | outcome (HACAT [2]) inactive [at 17.4 µM] | Potency (C33A) | Potency (CAOV3) | outcome (CASKI) | Potency (Es-2) | Potency (HeLa) | Potency (Hek293T) | Potency (JEG-3)

COC(=O)C1=COC(OC2OC(CO)C(O)C(O)C2O)C2C(C)C(OC(=O)/C=C/c3ccc(O)cc3)C(O)C12 (centres undefined)
inactive: max response (CRL-7250) 0.486% | max response (HEK293) -0.112% | outcome (HaCat [1]) | max response (KB-3-1) 1.09% | max response (NIH3T3) -1.55% | outcome (HACAT [2]) inactive [at 17.4 µM] | Potency (C33A) | Potency (CAOV3) | outcome (CASKI) | Potency (Es-2) | Potency (HeLa) | Potency (Hek293T) | Potency (JEG-3)

O=C(O[C@H]1[C@H](Oc2ccc(O)cc2CO)O[C@H](CO)[C@@H](O)[C@@H]1O)c1ccccc1
inactive: max response (CRL-7250) -4.77% | max response (HEK293) -1.69% | outcome (HaCat [1]) | outcome (KB-3-1) | max response (NIH3T3) 2.07% | outcome (HACAT [2]) inactive [at 17.4 µM] | Potency (C33A) | Potency (CAOV3) | outcome (CASKI) | Potency (Es-2) | Potency (HeLa) | Potency (Hek293T) | Potency (JEG-3)

CN1CCN(C2=Nc3ccccc3Nc3ccc(O)cc32)CC1
inactive: max response (CRL-7250) 2.24% | max response (HEK293) -1.86% | outcome (HaCat [1]) | outcome (KB-3-1) | max response (NIH3T3) 4.15% | outcome (HACAT [2]) | Potency (C33A) | Potency (CAOV3) | outcome (CASKI) | Potency (Es-2) | Potency (HeLa) | Potency (Hek293T) | Potency (JEG-3)

C=C[C@H]1[C@H](O[C@@H]2O[C@H](CO)[C@@H](O)[C@H](O)[C@H]2O)OC=C(C(=O)OC)[C@H]1CCO
inactive: max response (CRL-7250) -6.38% | max response (HEK293) 2.87% | outcome (HaCat [1]) | max response (KB-3-1) 5.52% | max response (NIH3T3) -6.64% | outcome (HACAT [2]) | Potency (C33A) | Potency (CAOV3) | outcome (CASKI) | Potency (Es-2) | Potency (HeLa) | Potency (Hek293T) | Potency (JEG-3)

COc1cc2c(c(O)c1OC/C=C(\C)CC/C=C(/C)CCC=C(C)C)CN(C(CCC(=O)O)C(=O)O)C2=O (centres undefined)
inactive: outcome (CRL-7250) | max response (HEK293) 2.31% | outcome (HaCat [1]) | max response (KB-3-1) 3.38% | max response (NIH3T3) -3.47% | outcome (HACAT [2]) inactive [at 17.4 µM] | Potency (C33A) | Potency (CAOV3) | outcome (CASKI) | Potency (Es-2) | Potency (HeLa) | Potency (Hek293T) | Potency (JEG-3)
